TTR transcr act – TTR transcription activators in neuroblastoma reporter cells, primary screen, cell-based, luminescence, SH-SY5Y, TTR promoter Gaussia luciferase; 1.3% of 92,000 active; 100% = recombinant luciferase protein wells; activation, % at 16.7 µM;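 active = activation above the mean of all tested compounds plus 3 SD, cut at about 9.5% in these data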;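 note: cells exposed to compounds for one day before reading; 0% = median of all test compound wells on the plate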
HuH7 TTR inh – TTR promoter reporter inhibitors in hepatoma cells, counter-screen for TTR transcription activator project, cell-based, luminescence, HuH7 hepatoma | shares compounds with TTR transcr act | HuH7 TTR promoter-Gaussia luciferase reporter | inhibition, % at 16.7 µM | 4% of 1,100 active;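 active = average inhibition above the solvent-only control wells' mean plus 3 SD, cut at about 15% in these data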;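 note: 0% = cells with DMSO only and 100% = cells with inhibitor control FD; inhibitors lower well luminescence so higher value means more inhibition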
TTR up confirm – TTR transcription activators, retest, confirmation, cell-based, luminescence, SH-SY5Y, triplicate. SHSY5Y TTR promoter Gaussia luciferase; 100% = purified Lucia enzyme wells, no cells. AID 1117280, 2014. activation, % at 16.7 µM. shares compounds with TTR transcr act. 1,100 tested, under 10 active;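 active = mean activation above a set limit taken from the earlier primary screen, cut at about 11% in these data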;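 note: 0% = DMSO-treated cells and 100% = recombinant Lucia luciferase without cells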
* marks the source's active call; other numbers are inactive results. The sample as a whole holds a higher share of hits than the screen did.

`Cc1cc(C)n(C(=O)CNC(=O)C(c2ccccc2)c2ccccc2)n1` gave TTR transcr act -1.
CCCc1nc2ccc(C(=O)OC)cn2c1Cc1cccc(F)c1 was read as TTR transcr act 1.
Screening COC(=O)[C@]12C[C@H](CC(=O)N3CCN(C(=O)C4CC4)CC3)C(=O)N(CCC3=CCCCC3)C1=C[C@H](C1CCCC1)O[C@@H]2C returned TTR transcr act 3.
Screening O=S(=O)(c1ccc(Cl)nc1)N1CCN(Cc2ccc3c(c2)OCO3)CC1 returned TTR transcr act -1.
Screening CC(C)CC1(C)NC(=O)N(CC(=O)Nc2ccc3c(c2)CCC3)C1=O (stereo not given) returned TTR transcr act 11*, HuH7 TTR inh -26 and TTR up confirm 1.
COc1ccccc1CC(NC(C)=O)C(=O)NC1CCN(C(=O)Nc2ccc(F)cc2)CC1 (stereo not given) was read as TTR transcr act 1.
CCOC(=O)c1cc(-c2ccccc2)n(CC(=O)O)c1C was read as TTR transcr act 11*, HuH7 TTR inh -15 and TTR up confirm 0.
CCOC(=O)c1sc(N)nc1-c1ccccc1 was read as TTR transcr act 1.
`O=C(O)CC/C(=N/NC(=O)c1cccs1)c1ccccc1` gave TTR transcr act -1.
`CCC[C@H]1[C@@H](NC(=O)C(c2ccccc2)c2ccccc2)CC[C@@]23CCCN2C(=O)CCC[C@@H]13` gave TTR transcr act -2.
For CN(C)C(=O)C[C@H]1CC[C@H]2[C@H](COc3ccc(NC(=O)C4CC4)cc3C(=O)N2C)O1 the results were TTR transcr act -1.
Screening CCN(CC)S(=O)(=O)c1ccc2c(c1)nc(SC(C)C(=O)NCC1CCCO1)n2CC (stereo not given) returned TTR transcr act 2.
Screening O=C(CSc1ncnc2nc[nH]c12)c1ccc([N+](=O)[O-])cc1 returned TTR transcr act 29*, HuH7 TTR inh 2 and TTR up confirm -1.
O=C(CCCOc1ccccc1)N1CCN(S(=O)(=O)c2cccs2)CC1 was read as TTR transcr act 27*, HuH7 TTR inh -10 and TTR up confirm 4.
Screening CCN1CCN(c2nc(Nc3ccccc3)nc(N)c2[N+](=O)[O-])CC1 returned TTR transcr act -1.
For COc1ccccc1NS(=O)(=O)c1cc(N2Cc3ccccc3C2=N)ccc1N1CCOCC1 the results were TTR transcr act 2.
Screening CCC(CO)Oc1cc(NCc2ccc(F)cc2)c2ncn(C(C)C)c2c1 (stereo not given) returned TTR transcr act -4.
`CCn1c(CCNC(=O)c2ccc(Cl)cc2Cl)n[nH]c1=S` gave TTR transcr act 4.
For CCOc1ccccc1NC(=O)CNC(=O)Cc1ccccc1 the results were TTR transcr act 0.
CCn1c(COc2ccc3c(c2)OCO3)nnc1SCC(=O)O was read as TTR transcr act 13*, HuH7 TTR inh -5 and TTR up confirm 0.
CCC1(CC)Cc2ccccc2-c2[nH]c(=S)[nH]c(=O)c21 was read as TTR transcr act 1.
Cc1cccc(C)c1-n1nnnc1C1(C)CCC(=O)N1Cc1ccco1 (stereo not given) was read as TTR transcr act 1.
CCOC(=O)C(NC(=O)c1cccc(Cl)c1)(OCc1ccc(F)cc1)C(F)(F)F (stereo not given) was read as TTR transcr act 25*, HuH7 TTR inh -9 and TTR up confirm -1.
For COC(=O)CSc1nc2cc3c(cc2cc1C)OCO3 the results were TTR transcr act 0.
For COCC(=O)N(C)c1nnc(-c2cnc(C)cn2)s1 the results were TTR transcr act 9.7*, HuH7 TTR inh -8 and TTR up confirm -1.
For Cc1ccc(-c2cc(C(=O)NC3CCCC3)no2)cc1 the results were TTR transcr act -2.
Screening CCOC(=O)NC(CC(=O)O)c1ccc(OC)c(OC)c1 (stereo not given) returned TTR transcr act 9.7*, HuH7 TTR inh 6 and TTR up confirm -1.
COC(=O)c1ccc(NC(=O)CN2CCC(NC(=O)c3ccccc3F)CC2)cc1 was read as TTR transcr act 1.
CNCCCNC(=O)c1ccc(/C=N/O)nc1 was read as TTR transcr act -1.
CN1CCC(C(=O)C(=O)O)C1=O (stereo not given) was read as TTR transcr act 2.
`O=C(Nc1nnc(-c2ccccc2)o1)c1nc2ccccc2s1` gave TTR transcr act 15*, HuH7 TTR inh -12 and TTR up confirm 2.
O=C(C1CCCCC1)N1C[C@H](n2cc(-c3ccc(F)cc3)nn2)[C@@H](O)C[C@@H]1c1ccc(Cl)cc1 was read as TTR transcr act 1.
`Cc1cccc(CSc2nnc(NC(=O)c3ccco3)s2)c1` gave TTR transcr act 2.
`O=C(NCc1ccco1)OC1CCC12CCC(c1ccccc1)CC2` (stereo not given) gave TTR transcr act -1.
`CC(C)Cn1c(-c2ccccc2)nc(=S)c2c1CCCC2` gave TTR transcr act 0.
`O=C(NC1CCCCC1)c1ccc([N+](=O)[O-])cc1` gave TTR transcr act -1.
Screening CC(=O)Nc1ccc2nc(CN3CCN(CC=C(C)C)C(CCO)C3)ccc2c1 (stereo not given) returned TTR transcr act 67*, HuH7 TTR inh -6 and TTR up confirm 1.
`Cc1cccc([C@@H]2[C@@H]3C(=O)N(Cc4ccccc4)C(=O)[C@@H]3[C@]3(Cc4ccccc4)C(=O)N(c4cccc(Cl)c4)C(=O)N23)c1` gave TTR transcr act -1.
For O=C1c2ccccc2C(=O)N1Cc1cccnc1 the results were TTR transcr act -2.
`CCN1CCN(Cc2ccc(NC(=O)c3ccc(C)c(NC(=O)c4cccc5[nH]ccc45)c3)cc2C(F)(F)F)CC1` gave TTR transcr act -2.
`CCOC(=O)C1CCN(C(=O)C(C)(C)NC(=O)Nc2ccc(C(F)(F)F)cc2Cl)CC1` gave TTR transcr act 2.
`C[C@H]1[C@@H](OC(=O)NCc2ccccc2Cl)CC[C@@]23CCCN2C(=O)CCC[C@@H]13` gave TTR transcr act -2.
`COc1ccc(-c2csc3nc(-c4cccnc4)nc(N4CCC(C(N)=O)CC4)c23)cc1OC` gave TTR transcr act -2.
CCCCOc1ccc(C(=O)n2ccc3ccc(-c4ccc5ccn(Cc6ccccc6)c5c4)cc32)cc1 was read as TTR transcr act 0.
NC(=O)C1CCN(c2nc(-c3ccc(Oc4ccccc4)cc3)cs2)CC1 was read as TTR transcr act -2.
O=c1[nH]n(-c2ccc(Cl)cc2)c2ncccc12 was read as TTR transcr act 14*, HuH7 TTR inh 0 and TTR up confirm -1.
`O=C(NC1CCN(Cc2ccccc2)CC1)c1ccccc1OCc1ccccc1` gave TTR transcr act -3.
`CCCC[C@H](C(=O)N(C)c1ccccc1)[C@@H](O)c1ccc(C(C)=O)cc1` gave TTR transcr act 2.
`COC(=O)[C@]12C[C@H](CC(=O)NCc3ccc(OC)c(OC)c3)C(=O)N(Cc3ccc(Cl)cc3Cl)C1=C[C@H](COCc1ccccc1)O[C@@H]2C` gave TTR transcr act -1.
For CCNC(=O)Cc1ccc(Br)cc1 the results were TTR transcr act 3.

High-throughput results as filed in PubChem.
